This is an account of results in PubChem BioAssay (NCATS).

A short description of experiment [1]: qHTS of pediatric cancer cell lines to identify multiple opportunities for drug repurposing: Primary screen for SK-N-MC cells (AID 1347093). Also: potency is read from the fitted curve at half-maximal effect. The conditions noted are these: SK-N-MC viability, CellTiter-Glo luminescence, 48 h; series mostly up to 46 µM. The gist of the method:
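Metabolically active cells were quantified by ATP-dependent luminescence (CellTiter-Glo, 15 min at room temperature) following 48 h treatment. Cells had been plated at 500-1,000 per well and settled for 5 h beforehand.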
In general terms: qHTS replaces the single test concentration by a dilution series.

A short description of experiment [2]: qHTS of pediatric cancer cell lines to identify multiple opportunities for drug repurposing: Primary screen for NB-EBc1 cells (AID 1347095). The conditions noted are these: NB-EBc1 neuroblastoma viability, CellTiter-Glo luminescence, 48 h; series mostly up to 46 µM. The gist of the method:
(§1)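 Quantitative HTS format: each compound titrated (MIPE 11 points from 0.78 nM, NPC 8 points from 0.59 nM) onto cells plated 5 hours earlier. After 48 h at 37 degrees C, CellTiter-Glo luminescence was recorded.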

Experiment [3] can be described thus: qHTS of pediatric cancer cell lines to identify multiple opportunities for drug repurposing: Primary screen for U-2 OS cells (AID 1347096). Also: nearly all actives have a fitted effect of over 50% in size. Also: potency is read from the fitted curve at half-maximal effect. The following applies: U-2 OS viability, CellTiter-Glo luminescence, 48 h; series mostly up to 46 µM. The gist of the method: (§2)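 Cells (500-1,000/well) in growth media were settled 5 h at 37 degrees C, then given compounds for 48 h. Viability was read as CellTiter-Glo luminescence. Primary runs used MIPE at 11 points (0.78 nM-46 µM) and NPC at 8 points (0.59 nM-46 µM); follow-ups used 11 points.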

A short description of experiment [4]: qHTS of pediatric cancer cell lines to identify multiple opportunities for drug repurposing: Primary screen for Saos-2 cells (AID 1347097). Also: nearly all actives have a fitted effect of over 40% in size. Also: potency is read from the fitted curve at half-maximal effect. The conditions noted are these: Saos-2 viability, CellTiter-Glo ATP luminescence, 48 h; series mostly up to 46 µM. In short, it runs like this: as §1
Experiment [5] is described as follows: qHTS of pediatric cancer cell lines to identify multiple opportunities for drug repurposing: Primary screen for SK-N-SH cells (AID 1347098). Also: nearly all actives have a fitted effect of over 65% in size. Also: potency is read from the fitted curve at half-maximal effect. The following applies: SK-N-SH viability, CellTiter-Glo luminescence, 48 h; series mostly up to 57 µM. The gist of the method:
(§3)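 Cells (500-1,000/well) rested 5 h, then received compounds for 48 h; metabolically active cells were measured by CellTiter-Glo luminescence. Final concentrations spanned up to 46 µM (MIPE, 11-point) or 0.59 nM-46 µM (NPC, 8-point) in primary screens, 11-point in follow-ups.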

A short description of experiment [6]: qHTS of pediatric cancer cell lines to identify multiple opportunities for drug repurposing: Primary screen for NB1643 cells (AID 1347099). Also: nearly all actives have a fitted effect of over 50% in size. Also: potency is read from the fitted curve at half-maximal effect. The following applies: NB1643 neuroblastoma viability, CellTiter-Glo luminescence, 48 h; series mostly up to 46 µM. The gist of the method: as §1
The nature of experiment [7]: qHTS of pediatric cancer cell lines to identify multiple opportunities for drug repurposing: Primary screen for BT-12 cells (AID 1347101). Also: nearly all actives have a fitted effect of over 25% in size. Also: potency is read from the fitted curve at half-maximal effect. The following applies: BT-12 viability, CellTiter-Glo luminescence, 48 h; series mostly up to 57.3 µM. In short, it runs like this: as §3
A short description of experiment [8]: qHTS of pediatric cancer cell lines to identify multiple opportunities for drug repurposing: Primary screen for BT-37 cells (AID 1347094). Also: potency is read from the fitted curve at half-maximal effect. The conditions noted are these: BT-37 viability, CellTiter-Glo luminescence, 48 h; series mostly up to 57.3 µM. The gist of the method:
as §1

Experiment [9] is described as follows: qHTS of pediatric cancer cell lines to identify multiple opportunities for drug repurposing: Primary screen for LAN-5 cells (AID 1347100). Also: potency is read from the fitted curve at half-maximal effect. The following applies: LAN-5 neuroblastoma viability, CellTiter-Glo luminescence, 48 h; series mostly up to 46 µM. The gist of the method: as §2
Experiment [10] can be described thus: qHTS of pediatric cancer cell lines to identify multiple opportunities for drug repurposing: Primary screen for Rh18 cells (AID 1347102). Also: nearly all actives have a fitted effect of over 65% in size. Also: potency is read from the fitted curve at half-maximal effect. The conditions noted are these: Rh18 rhabdomyosarcoma viability, CellTiter-Glo luminescence, 48 h; series mostly up to 46 µM. The gist of the method:
as §2

Results filed as inconclusive are left out. Active and inactive are the calls of the source. Calls follow the shape of the dose curve; as a rule, active = well fitted curve in the direction sought with a large enough effect; inconclusive = small, poorly fitted or top-dose-only effect, or another doubt; inactive = no such curve, though single readings can be large; an effect the other way counts as inactive or inconclusive.

On to `CN(C)[C@@H]1C(=O)C(C(N)=O)=C(O)[C@@]2(O)C(=O)C3=C(O)c4c(O)cccc4C[C@H]3C[C@@H]12`, for which the Potency entry in experiment [1], in experiment [2], in [3], in [4], in experiment [5] and in experiment [6] was “inactive” each time. In addition, in experiment [7], the Potency was 17.4 µM (active).
For `CC1CCCCN1CCCOC(=O)c1ccc(OC2CCCCC2)cc1` (centres undefined), the Potency entry in [1], in [8], in [3], in [6], in experiment [9] and in experiment [10] was “inactive” each time.
Regarding `CCNC(=O)NCCCOc1cccc(CN2CCCCC2)c1`, the Potency result in experiment [1], in [2], in experiment [3], in experiment [4], in experiment [5] and in experiment [6] was “inactive” in each case. Further, the Potency result in experiment [9], in experiment [7] and in experiment [10] was “inactive” throughout.
For `COc1cc2c(cc1OC)CN(C(=O)[C@H](C)N[C@@H](CCc1ccccc1)C(=O)O)[C@H](C(=O)O)C2`, the Potency result in experiment [1], in experiment [8], in experiment [3], in experiment [4], in experiment [6] and in experiment [7] was “inactive” in each case. Also, the Potency entry in experiment [10] was “inactive”.
On to `CC(=O)N1CCN(c2ccc(O)cc2)CC1`, for which the Potency result in experiment [1], in experiment [2], in experiment [3], in experiment [4], in experiment [5] and in experiment [6] was “inactive” in each case. Further, the Potency result in experiment [9], in experiment [7] and in experiment [10] was “inactive” in each case.
In the case of `Cc1ccc2c(Cl)cc(Cl)c(O)c2n1`, the Potency entry in experiment [1], in experiment [2], in experiment [3], in [4], in experiment [5] and in [6] was “inactive” each time. Besides, the Potency entry in [9] and in [10] was “inactive” in each case.
As for `O=C1CC(c2ccc(Cl)cc2)CC(=O)N1`, the Potency entry in [1], in experiment [2], in experiment [3], in experiment [4], in experiment [5] and in [9] was “inactive” in each case. Moreover, the Potency result in experiment [7] and in experiment [10] was “inactive” in each case.
Take `CC(=O)OCC(=O)[C@@]1(O)[C@H](OC(C)=O)C[C@H]2[C@@H]3CCC4=CC(=O)C=C[C@]4(C)[C@@]3(F)[C@@H](O)C[C@@]21C`: the Potency entry in experiment [1], in experiment [2], in [3], in experiment [4], in [5] and in experiment [6] was “inactive” in each case. For the same compound, the Potency entry in experiment [9] and in [10] was “inactive” in each case.
As for `O=C(CCCl)NCc1ccccc1`, the Potency result in experiment [1], in [2], in [3], in experiment [4], in experiment [5] and in experiment [6] was “inactive” in each case. Also, the Potency entry in experiment [9], in experiment [7] and in experiment [10] was “inactive” throughout.
Turning to `O=C(O)/C=C(\CC(=O)O)C(=O)O`, the Potency entry in experiment [1], in experiment [2], in [3], in experiment [4], in [6] and in experiment [9] was “inactive” throughout. Further, the Potency result in [7] and in [10] was “inactive” in each case.
As for `CC(C(=O)O)c1ccc(/C=C2\CCCCC2=O)cc1` (centres undefined), the Potency entry in experiment [1], in experiment [2], in experiment [3], in experiment [4], in experiment [5] and in experiment [6] was “inactive” throughout. Moreover, the Potency result in experiment [9] and in experiment [10] was “inactive” throughout.
As for `CCCc1ccc(OCC(=O)N2CCN(C(=O)COc3ccc(CCC)cc3OC)CC2)c(OC)c1`, the Potency result in [1], in experiment [8], in [4], in experiment [5], in experiment [6] and in experiment [7] was “inactive” in each case. Besides, the Potency result in experiment [10] was “inactive”.
Consider `CCCCCCCCCCCCCCCCCCNC(=O)OC1CCN(C(=O)OC[C@H](COC(=O)N(Cc2cccc[n+]2CC)C(=O)c2ccccc2OC)OC)CC1`, for which the Potency is 8.41 µM (active) in experiment [1], 21.9 µM (active) in [8], 23.7 µM (active) in experiment [4] and 8.71 µM (active) in experiment [7].
For `O=C(O)CCCC[P+](c1ccccc1)(c1ccccc1)c1ccccc1`, the Potency result in experiment [1], in experiment [2], in [3], in [4], in [5] and in [6] was “inactive” in each case. In addition, the Potency entry in experiment [7] and in experiment [10] was “inactive” in each case.
As to `CC(C)=CCNc1ncnc2c1ncn2[C@@H]1O[C@H](CO)[C@@H](O)[C@H]1O`, the Potency was 3.76 µM (active) in [1]; 6.17 µM (active) in experiment [8]; 21.1 µM (active) in [3]; 5.45 µM (active) in experiment [5]; 5.31 µM (active) in experiment [6]; 5.96 µM (active) in experiment [9]. Also, the Potency in [10] was 2.66 µM (active).
For the compound `Nc1c(NC/C=C\COc2cc(CN3CCCCC3)ccn2)c(=O)c1=O`, the Potency entry in experiment [1], in [2], in experiment [3], in experiment [4], in experiment [5] and in [6] was “inactive” throughout. The Potency result in experiment [9] and in experiment [10] was “inactive” throughout.
Turning to `C/C=C(/C(=C/C)c1ccc(OC(C)=O)cc1)c1ccc(OC(C)=O)cc1`, in [1], the Potency is 5.31 µM (active). Besides, the Potency result in experiment [8], in experiment [3], in [5], in [7] and in [10] was “inactive” in each case.
As to `COC(=O)c1c(Cl)c(Cl)c(C(=O)OC)c(Cl)c1Cl`, the Potency result in experiment [1], in [8], in experiment [3], in experiment [4], in [6] and in experiment [9] was “inactive” throughout. Moreover, the Potency entry in experiment [7] and in [10] was “inactive” in each case.
Take `CCc1cc2cc(OC)c(OC)cc2c(Cc2ccccc2)n1`: the Potency entry in experiment [1], in experiment [8], in experiment [3], in experiment [4], in [6] and in experiment [10] was “inactive” throughout.
Turning to `CSCC[C@H](NC(=O)[C@H](Cc1c[nH]c2ccccc12)NC(=O)CCNC(=O)OC(C)(C)C)C(=O)N[C@@H](CC(=O)O)C(=O)N[C@@H](Cc1ccccc1)C(N)=O`, the Potency entry in [1], in [2], in experiment [3], in [4], in experiment [5] and in experiment [6] was “inactive” in each case. In addition, the Potency entry in experiment [9], in [7] and in experiment [10] was “inactive” in each case.
Take `C[N+](C)(CCOc1ccccc1)Cc1cccs1`: the Potency result in [1], in [2], in experiment [3], in experiment [4], in experiment [5] and in experiment [6] was “inactive” in each case. Moreover, the Potency result in experiment [9], in experiment [7] and in experiment [10] was “inactive” throughout.
